Data on 34 compounds can be found in the supplement of paper PMC7156485.

Values joined by “and” are separate entries in the source; they are usually repeats but may differ in a detail not shown here. Equal values may be shown once. Where a name gives a salt, the structure may show the parent alone. Unmarked numbers belong to inactive results.
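Note: TDF is a line of transformed human dermal fibroblasts of mesenchymal origin.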

In the test the test system is HCC1569. In words: H1.0 immunofluorescence intensity relative to DMSO (% of DMSO); higher = stronger H1.0 induction, active = 140 or more. Particulars: concentration: 10 µM; 24 h. In outline:
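Compounds were applied at 10 µM for 24 h at 37 °C, in triplicate, to HCC1569 and TDF cells. The cells were then fixed and stained for H1.0, and nuclei were counterstained with DAPI. Nuclear H1.0 intensity or cell number is reported relative to the plate control as a percent, taking the median of replicates. Smoothing for positional effects was applied to HCC1569 values only.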
In the case of `CCCCCC(O)C=CC1C2CC(CO2)C1CC=CCCCC(=O)O` (centres undefined), the H1.0 immunofluorescence intensity is 99.9.
As to `CC(C)(C)NCC(O)c1ccc(O)c(CO)c1` (centres undefined) [Salbutamol], the H1.0 immunofluorescence intensity is 101.
As to `NC1CONC1=O` [L-Cycloserine], the H1.0 immunofluorescence intensity was 84.8.
For `CC(C)CCNC(C)C1CCC2C3CC=C4CC(O)CCC4(C)C3CCC12C` (centres undefined) [22-Azacholesterol], the H1.0 immunofluorescence intensity was 110.
For the compound `CNC(=C[N+](=O)[O-])NCCSCc1ccc(CN(C)C)o1.Cl` [Ranitidine hydrochloride], the H1.0 immunofluorescence intensity was 85.1.
As for `COc1ccc(-c2cc(=S)ss2)cc1` [Anethole-trithione], the figure is 103; as for `CNC(=O)C1OC(n2cnc3c(NCc4cccc(I)c4)ncnc32)C(O)C1O` (centres undefined), 82.1.
On to `COc1ccc2c(c1)c(CC(=O)Nc1ccc(NC(C)=O)cc1)c(C)n2C(=O)c1ccc(Cl)cc1` [N-(4-acetamidophenyl)indomethacinamide], for which the H1.0 immunofluorescence intensity is 149 (active).
In the case of `CN1CCN(CC(=O)N2c3ccccc3C(=O)Nc3cccnc32)CC1.Cl.Cl` [Pirenzepine.2HCl] it was 106; in that of `CN1CCN(c2ccc3c(c2)NC(=C2C(=O)N=c4cccc(F)c4=C2N)N3)CC1`, 149 (active).
Regarding `CCCCCC(O)C=CC1C(O)CC(O)C1CCCCCCC(=O)O` (centres undefined) [Prostaglandin F1a], the H1.0 immunofluorescence intensity is 97.7.
As for `COc1cc2c(cc1O)CCC1C2CCC2(C)C(O)CCC12` (centres undefined) [2-methoxyestradiol], the figure is 156 (active); as for `CC(C)(C)c1ccc(S(=O)(=O)C=CC#N)cc1`, 135.
As for `CCCCCC=CCC(O)C=CC=CCCC(=O)O` [Tetranor-12(R)-HETE], the figure is 102.
In the case of `C#CCCCCCCCCCCCCCCCC(=O)O` [17-Octadecynoic acid] it was 99.4; in that of `CC12CCC(=O)C=C1CCC1C2C(O)CC2(C)C1CCC2(O)C(=O)COC(=O)CCC(=O)[O-].[Na+]` (centres undefined) [Hydrocortisone 21-hemisuccinate sodium], 125; in that of `OCc1c[nH]c2ccccc12` [Indole-3-carbinol], 110.
Consider `Cl.NC1C=CC=C(C(=O)O)C1` (centres undefined) [Gabaculine hydrochloride], for which the H1.0 immunofluorescence intensity is 105.
In the case of `CCCNC1CCc2nc(N)sc2C1` (centres undefined) [Pramipexole] it was 107.
As for `COc1ccccc1N1CCN(CCN(C(=O)C2CCCCC2)c2ccccn2)CC1.O=C(O)C=CC(=O)O`, the figure is 100; as for `CC(C(O)c1ccc(O)cc1)N1CCC(Cc2ccccc2)CC1` (centres undefined) [Ifenprodil tartrate], 98.5; as for `Nc1ncnc2n[nH]c(Nc3ccc(F)cc3)c12`, 118.
Turning to `CCCCCCC(O)CC=CCCCCCCCC(=O)O` (centres undefined) [Ricinoleic acid], the H1.0 immunofluorescence intensity is 101.
As for `Cc1ccc(NC(=O)c2cccc(N(C)C)c2)cc1NC(=O)c1ccc(O)cc1`, the figure is 110 and 119.
Regarding `NCCC(O)(P(=O)([O-])O)P(=O)([O-])O.O.O.O.O.O.[Na+].[Na+]` [Pamidronate.2Na.5H2O], the H1.0 immunofluorescence intensity is 107.
In the case of `O=C(O)Cc1c[nH]c2ccc(O)cc12` [5-Hydroxyindolacetic acid] it was 97.9; in that of `CCCCc1oc2ccccc2c1C(=O)c1cc(I)c(OCCN(CC)CC)c(I)c1.Cl` [Amiodarone hydrochloride], 101.
As for `COc1cc(C(=O)OCCC[NH+]2CCC[NH+](CCCOC(=O)c3cc(OC)c(OC)c(OC)c3)CC2)cc(OC)c1OC.[Cl-].[Cl-]` [Dilazep hydrochloride], the figure is 107; as for `CCNC(=O)CC[C@H](N)C(=O)O` [L-Theanine], 95.6.
In the case of `CCCC1OC2CC3C4CCC5=CC(=O)C=CC5(C)C4C(O)CC3(C)C2(C(=O)CO)O1` (centres undefined) [Budesonide] it was 96.4; in that of `Cl.NCCc1ccc(O)c(O)c1` [Dopamine hydrochloride], 89.7.
As to `CN1C(CC(=O)c2ccccc2)CCCC1CC(O)c1ccccc1` (centres undefined) [Lobeline], the H1.0 immunofluorescence intensity was 99.8.
As for `Cl.c1ccc(C2CN3CCSC3=N2)cc1` (single isomer, unassigned; (-)) [(-)-Tetramisole hydrochloride], the figure is 98.7; as for `NCCS(=O)O` [Hypotaurine], 88.6.
